Assay results from PubChem BioAssay (EPA / NIEHS).
Activity calls are given as the source filed them. How the source made its calls: active means hit-call score of the fitted dose curve at least 0.9, where 1 is the maximum; inactive means score below 0.9.

Assay: ATG_GRE_CIS: Attagene CIS-FACTORIAL HepG2 Assay for human Glucocorticoid Response Elements (GRE) (AID 2282947)
Settings: HepG2 GRE cis-reporter, Attagene multiplex mRNA; actives raise or lower the signal
Protocol: ATG_CIS is a cell-based, multiplexed-readout assay that uses HepG2, a human liver cell line, with measurements taken at 24 hours after chemical dosing in a 24-well plate.ATG_GRE_CIS is one of 52 assay component(s) measured or calculated from the ATG_CIS assay. It is designed to make measurements of mRNA induction, a form of inducible reporter, as detected with fluorescence intensity signals by Reverse transcription polymerase chain reaction (RT-PCR) and Capillary electrophoresis technology.Data from the assay component ATG_GRE_CIS was analyzed into 1 assay endpoint. This assay endpoint, ATG_GRE_CIS, was analyzed with bidirectional fitting relative to DMSO as the negative control and baseline of activity. Using a type of inducible reporter, measures of mRNA for gain or loss-of-signal activity can be used to understand the reporter gene at the transcription factor-level as they relate to the gene NR3C1. Furthermore, this assay endpoint can be referred to as a primary readout, because this assay has produced multiple assay endpoints where this one serves a reporter gene function. To generalize the intended target to other relatable targets, this assay endpoint is annotated to the nuclear receptor intended target family, where the subfamily is steroidal.
Human liver HepG2 cells are transiently transfected with multiple reporter transcription units (MRTUs) in 6-well plates using FuGene 6 reagent (Roche; 3 ml FuGene/1 mg DNA). The MRTU constructs are regulated by a cis-regulating element (promoter). […] A major difference between the CIS and TRANS system is that in CIS activities of endogenous TFs are measured, whereas the TRANS assay evaluates changes in activities of exogenous, chimeric NR-Gal4 proteins. […] At the end of 24 hour incubation, total RNA was isolated using TriZol reagent (Invitrogen). The isolated RNA is then reverse-transcribed using oligo(dT) primer and Mo-MLV reverse transcriptase (Invitrogen) with DNAse I (Ambion) treatment for 30 min. The one-tenth of the produced cDNA was amplified by PCR using Taq DNA polymerase (Invitrogen) and two reporter sequence-specific primers. The PCR products were fluorescently labeled by primer extension with 6-arboxyfluorescein (6-FAM) 5'-labeled reporter sequence-specific primer (2 min at 95 C, 20 s at 68 C and 10 min at 72 C) and these products were digested with 5U of HpaI (New England Biolabs) for 2h at 37 C. The fragments were purified using Qiaquick PCR columns (Qiagen), analyzed on an ABI 3130xL genetic analyzer (Applied Biosystems) with peak positions identified by using a set of X-rhodamine (ROX)-labeled MapMarker1000 molecular weight standards (BioVentures). The raw capillary electrophoresis data was processed using Attagraph software (Attagene).

Row | Structure (SMILES) | outcome | AC50
1 | Cc1ccc2c(c1)C(=O)c1ccccc1C2=O | inactive | –
2 | COc1cc(NC(=O)CC(C)=O)c(OC)cc1Cl | inactive | –
3 | CC(C)C1=CC2=CC[C@@H]3[C@](C)(CCC[C@@]3(C)C(=O)O)[C@H]2CC1 | – | 119 µM (active)
4 | CCOC(=O)Cc1cccc2ccccc12 | inactive | –
5 | O=C(Oc1ccccc1)c1ccc2ccccc2c1O | inactive | –
6 | c1ccc(-c2ccccn2)nc1 | inactive | –
7 | CC1(C)O[C@@H]2C[C@H]3[C@@H]4C[C@H](F)C5=CC(=O)CC[C@]5(C)[C@H]4[C@@H](O)C[C@]3(C)[C@]2(C(=O)CO)O1 | – | 0.0823 µM (active)
8 | c1ccc(CNCc2ccccc2)cc1 | inactive | –
9 | C=C(C)[C@@H]1CCC2=CCC[C@@H](C)[C@]2(C)C1 | inactive | –
10 | Nc1ccc(Oc2ccc(N)c(N)c2)cc1 | inactive | –
11 | C=CC=CC=CCCCCC | inactive | –
12 | C=C(C)C(=O)OCCO | inactive | –
13 | C[Si](C)O[Si](C)(C)O[Si](C)(C)O[Si](C)C | inactive | –
14 | Cc1cccc(N(C)C(=S)Oc2ccc3ccccc3c2)c1 | inactive | –
15 | CCCCC(CC)COC(=O)c1ccccc1 (stereo not given) | inactive | –
16 | CC(C)=CC1CC(C)CCO1 (stereo not given) | inactive | –
17 | CCCCCc1ccc(Cl)cc1 | inactive | –
18 | CC(=O)OCCC1CCCCC1 | inactive | –
19 | CCCCCC/C=C\CCCCCCCC(=O)O | inactive | –
20 | O=c1cc[nH]c(=S)[nH]1 | inactive | –

Row | Structure (SMILES) | outcome | AC50
21 | SCCc1cnccn1 | inactive | –
22 | O=S(=O)(O)c1ccc2cc(O)c(S(=O)(=O)O)cc2c1 | inactive | –
23 | C[C@]12CCC(=O)C=C1CC[C@@H]1[C@@H]2C(=O)C[C@@]2(C)[C@H]1CC[C@]2(O)C(=O)CO | inactive | –
24 | CC(=O)OC1C2(C)CCC(C2)C1(C)C (stereo not given) | inactive | –
25 | OC1OCCOC1O (stereo not given) | inactive | –
26 | CCCCNc1ccc(NCCCC)c2c1C(=O)c1ccccc1C2=O | inactive | –
27 | CC(=O)Nc1nnc(S(N)(=O)=O)s1 | inactive | –
28 | Nc1ccc(N)c(Cl)c1 | inactive | –
29 | O=CC1CC1 | inactive | –
30 | NC(=O)N=NC(N)=O | inactive | –
31 | CC1(C)O[C@@H]2C[C@H]3[C@@H]4C[C@H](F)C5=CC(=O)C=C[C@]5(C)[C@@]4(F)[C@@H](O)C[C@]3(C)[C@]2(C(=O)CO)O1 | – | 0.563 µM (active)
32 | CC(C)(c1cc(Br)c(OCCO)c(Br)c1)c1cc(Br)c(OCCO)c(Br)c1 | – | 44.2 µM (active)
33 | CC(=O)c1ccc[nH]1 | inactive | –
34 | CC[C@H]1OC(=O)[C@H](C)[C@@H](O[C@H]2C[C@@](C)(OC)[C@@H](O)[C@H](C)O2)[C@H](C)[C@@H](O[C@@H]2O[C@H](C)C[C@H](N(C)C)[C@H]2O)[C@](C)(O)C[C@@H](C)C(=NOCOCCOC)[C@H](C)[C@@H](O)[C@]1(C)O | inactive | –
35 | OCCc1ccncc1 | inactive | –
36 | O=C1CCC(=O)N1Cl | inactive | –
37 | COc1ccc(NC(C)=O)cc1N | inactive | –
38 | O=C1CC2CC1C1CCCC21 (stereo not given) | inactive | –
39 | COc1ccc2nc(N)sc2c1 | inactive | –
40 | CC(C)(C)c1n[nH]c(=O)n(N)c1=O | inactive | –
